# Assay outcomes from PubChem.
# CHX counter – counter-screen hit for Shiga toxin inhibitors, cycloheximide | max response, % | AID 2314 | cell reporter, cycloheximide protein synthesis inhibition counterscreen | hit rate 12% among 300,000; in the data active = max response mostly above about 13%, no sharp cut-off; inactive = mostly below about 14%; note: read at 38.3 µM for the half of the compounds with a filed dose; 0% is about no effect
# AmpC inh no detg – inhibitors of E. coli AmpC beta-lactamase without detergent | P00811 | AmpC nitrocefin hydrolysis, absorbance 480 nm, 0.0001% Triton | Potency, µM (top dose mostly 57.1 µM), for inactives: at the highest dose activity change, negative = inhibition, hits mostly inhibitors | hit rate 0.52% among 330,000 | AID 485341;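 note: potency is the fitted concentration of half-maximal effect; plate controls were no compound for no effect and no enzyme for full effect; nearly all actives have a fitted effect of over 20% in size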
# Target sequence (P00811 whole entry, looked up): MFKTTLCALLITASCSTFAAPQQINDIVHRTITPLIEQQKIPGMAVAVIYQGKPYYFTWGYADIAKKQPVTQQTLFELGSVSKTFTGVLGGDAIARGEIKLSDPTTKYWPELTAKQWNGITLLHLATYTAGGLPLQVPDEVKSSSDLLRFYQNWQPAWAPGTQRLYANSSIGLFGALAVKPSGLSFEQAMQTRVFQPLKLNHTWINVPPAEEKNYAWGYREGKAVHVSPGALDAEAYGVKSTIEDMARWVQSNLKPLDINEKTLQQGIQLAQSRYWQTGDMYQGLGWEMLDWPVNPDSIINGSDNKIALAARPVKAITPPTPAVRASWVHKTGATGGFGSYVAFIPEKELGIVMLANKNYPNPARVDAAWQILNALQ
#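 AmpC (5.3 nM in the dispensed reagent) in 20 mM phosphate pH 7.0 with 0.01% (detergent screen) or 0.0001% Triton X-100 was preincubated with compounds for 15 min at room temperature. Nitrocefin was then added from an 800 uM solution, and hydrolysis was followed at 480 nm.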
# AmpC inh detg – AmpC beta-lactamase inhibition with detergent present; P00811; AmpC hydrolysis of nitrocefin, absorbance 480 nm, 0.01% Triton; Potency, µM (top dose mostly 114 µM), for inactives: top-dose activity change, negative = inhibition, usual class: inhibitors; hit rate 0.041% among 370,000; AID 485294;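 note: potency is the fitted concentration of half-maximal effect; 0% = no-compound wells and -100% = no-enzyme wells; nearly all actives have a fitted effect of over 25% in size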
#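 20 mM phosphate pH 7.0 + 0.01% (detergent screen) or 0.0001% Triton X-100; 5.3 nM AmpC reagent; cpd preinc 15 min RT; nitrocefin (800 uM stock) to start; A480 q20 s × 4 min; Activity was normalised to no-enzyme and no-compound control wells.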
# SARS PLP yeast – inhibitors of SARS-CoV papain-like protease in yeast | S. cerevisiae expressing SARS-CoV PLpro, growth rescue | hit rate 0.19% among 330,000 | Potency, µM (highest dose often 32.9 µM), inactives show at the top dose activity, positive = growth rescue, usual class: activators | AID 485353; calls by dose curve; note: potency is the fitted concentration of half-maximal effect; 0% is about no effect; nearly all actives have a fitted effect of over 55% in size
# Shiga inhibitor – inhibitors of Shiga toxin in Vero cells; Vero cells, Shiga toxin protein synthesis inhibition reporter; inhibition, % at 38.7 µM; hit rate 9.2% among 290,000; AID 2315; in the data active = inhibition mostly above about 28%, no sharp cut-off; inactive = mostly below about 43%; note: 0% is about no effect
# AMA1 RON2 block – disrupts binding of P. falciparum AMA1 to RON2; AlphaScreen AMA1-biotinylated RON2 peptide binding; hit rate 0.2% among 360,000; Potency, µM (doses to about 58.2 µM), inactives show at the top dose activity change, negative = inhibition, usual class: inhibitors; AID 720542;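 note: potency is the fitted concentration of half-maximal effect; 0% = vehicle wells and -100% = peptide control; nearly all actives have a fitted effect of over 45% in size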
#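 AMA1 (3D7) with his tag at 25 nM final met compounds first, then biotinylated RON2 peptide at 25 nM; detection used donor plus acceptor beads, 10 µg/mL apiece, read by AlphaScreen after 30 min at room temperature.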
# An asterisk follows results filed as active; ? = inconclusive; nt = no result shown; [ ] = dose if it differs, or a comment. Shown is part of a subset that was picked to be rich in hits. Unless noted, calls come from the whole dose curve; as a rule, active = well fitted curve in the direction sought with a large enough effect; inconclusive = small, poorly fitted or top-dose-only effect, or another doubt; inactive = no such curve, though single readings can be large; an effect the other way counts as inactive or inconclusive.
SMILES,CHX counter,AmpC inh no detg,AmpC inh detg,SARS PLP yeast,Shiga inhibitor,AMA1 RON2 block
Nc1ccccc1C#Cc1ccc2[nH]ccc2c1,nt,nt,nt,nt,nt,-8%
COc1ccccc1N1CCN(/N=C/c2cccc(OC)c2O)CC1,11,11%,-4%,1%,3,2%
Cc1ccccc1C(=O)c1cccn1CC(=O)NCc1cccc(Cl)c1,50*,-7%,-11%,-4%,42*,-10%
CCc1c(C)c2ccc(OCC(N)=O)cc2oc1=O,20*,-23%,-1%,-2%,45,16%
COCCCNC(=O)CCC(=O)Nc1ccc2nc(N3CCOCC3)cc(C)c2c1,1,-1%,-1%,-4%,-2,4%
O=C(CN1C(=O)CSC1=O)Nc1ccc(N2CCOCC2)cc1,-2,-7%,-2%,3%,-3,11%
COc1cccc(NC(=S)NCc2ccc(F)cc2)c1,14*,-34%,?,12%,24,2%
COc1ccc(NC(=O)Cn2nnc(C(=O)NCc3cccs3)c2N)cc1,-2,?,-11%,-9%,-4,-1%
CCc1ccc(NC(=O)c2cc(-c3ccco3)on2)cc1,52*,-32%,-3%,6%,57*,1%
NNC(=O)c1ccc(CSc2nc3ccccc3s2)cc1,14,-9%[2.29 µM],-11%,0%,54*,83%
O=C(COc1ccc(Br)cc1Br)NC1CCCC1,43*,17%,0%,-7%,109*,30%
COCC(=O)N1CCCC(C(=O)c2ccc(-c3ccccc3)cc2)C1 (centres undefined),11*,125%,?,-12%,12,3%
CCc1nnc(NC(=O)c2ccc(S(C)(=O)=O)cc2)s1,5,-10%,-8%,0%,4,-3%
Cc1ccsc1/C=N/NC(=S)NCCc1ccccc1,32*,18µM*,-9%,-7%,31*,67%
Cc1ccc(NC(=O)CCc2c(C)nn(-c3ccc(N4CCCCC4)nn3)c2C)cc1,53*,84%,-1%,-1%,86*,0%
O=C(c1ccc(-c2ccccc2)c(F)c1)C1CCCN(CCCn2cccn2)C1 (centres undefined),9,128%,4%,-2%,14,-11%
O=C(OCC(=O)N1CCOCC1)c1cncc(Br)c1,nt,nt,nt,nt,nt,12%
CC(C)CN1CCNC(=O)C1CC(=O)NCCCN1CCCc2ccccc21 (centres undefined),6,131%,-3%,1%,-9,0%
Fc1ccc(-n2nnc(-c3cnc4ccccc4c3)n2)cc1,46*,-21%,8%,-2%,62*,-9%
O=C(Nc1ccc(Br)cc1)c1ccc2c(c1)OCO2,38*,-26%,2%,1%,162*,3%
O=C(NCc1ccccc1)c1noc2c1CCCCC2,46*,-8%,-7%,-4%,84*,35%
S=C(NCCCc1ccccc1)Nc1ccccc1,20*,-55%,17%,-1%,27,11%
Cc1ccc2c(c1)NC(=O)c1cccnc1N2,51*,-33%,?,0%,97,-7%
CCCn1c(C)cc(C(=O)COC(=O)c2ccc[nH]c2=O)c1C,29*,-16%,5%,-23%,45*,-4%[2.32 µM]
COc1ccc2cc(-c3[nH]ncc3CN3C[C@@H]4CCC[C@H]3C4)ccc2c1,32*,1%,3%,-1%,27,-15%
SMILES,CHX counter,AmpC inh no detg,AmpC inh detg,SARS PLP yeast,Shiga inhibitor,AMA1 RON2 block
C/C(=N\Nc1nc(C)cc(-c2ccccc2)n1)c1ccc(C)o1,8,-2%,1%,14%,7,77%
COC(=O)[C@@H]1CCCN1C(=O)CCc1nnc(CCc2c[nH]c3ccccc23)o1,47*,-15%,5%,-4%,48*,13%
Cc1cc(C)cc(NC(=O)c2ccc3nc[nH]c3c2)c1,11,-31%,?,9%,64*,7%
O=c1[nH]c(COc2ccc(Cl)cc2Br)nc2ccccc12,51*,-53%,-7%,-15%,127*,-4%
Cc1ccccc1OCC(=O)NCC1CCCO1 (centres undefined),1,8%,?,-2%,67,-6%
O=C(O)c1ccc(NC(=O)c2ccc(Br)c(S(=O)(=O)N3CCCC3)c2)cc1,nt,nt,2%,nt,nt,nt
O=C(CCC1CCCN(C(=O)c2ccc3c(c2)OCO3)C1)N1CCN(c2ccccn2)CC1 (centres undefined),9,56%,4%,2%,-4,-17%
Cn1c(NN)nc2sc3c(c2c1=O)CC(C)(C)OC3,-3,-19%,-11%,6%,16,77%
N/C(=N\OC(=O)c1cc(Br)ccc1Cl)c1cccnc1,9,-17%,-11%,0%,23,?
CCN(CC)c1ccc(/C=N/NC(=S)NC)c(O)c1,30*,-57%,?,29%,77*,17%
Oc1cccc2ccc(/C=C/c3c(F)cccc3Cl)nc12,53*,-40%,-10%,3%,158*,29%
Cn1c(=NC(=O)COc2ccccc2)sc2ccccc21,42*,-14%,2%,5%,78*,-5%
CCOc1ccccc1NC(=S)N1CCN(c2nc(-c3cccc(OC)c3)cs2)CC1,13,-18%,-4%,6%,47,16%
CCN(C(=O)CSc1cc(C)c2ccccc2n1)C1CCS(=O)(=O)C1 (centres undefined),-4,30%,3%,-6%,3,13%
COc1ccc(/C=C2/SC(=S)N(Cc3ccccc3)C2=O)cc1O,13,-31%,0%,2%,120*,-13%
O=C(NN=C1CCCC1)c1cccc(O)c1,47*,-25%,?,-1%,76*,23%
CC(=O)NCCNC(=O)c1ccc2c(=O)n(CCc3ccccc3)c(=O)[nH]c2c1,nt,nt,-5%,nt,nt,nt
Cc1ccc(C(=O)Nc2ccccc2C(=O)NC(Cc2ccccc2)C(=O)O)cc1 (centres undefined),11,1%,0%,2%,52,0%
O=C(C1CC1)N1CCC(Oc2cccc(C(=O)N3CCCCC3CCO)c2)CC1 (centres undefined),12,28%,-8%,-2%,-1,6%
CC(C)C(=O)Nc1ccc(N2CCN(c3ccc(F)cc3)CC2)cc1,0,-13%,-4%,0%,-2,-9%
CC(=O)c1ccc(N2CCN(S(=O)(=O)c3c(C)[nH]c(C)c3C(=O)N3CCCCC3)CC2)cc1,19*,105%,-9%,1%,17,-4%
